Consider six compounds from PubChem BioAssay (EPA / NIEHS).

What all share (settings): mRNA level, 48 h; actives raise or lower the signal
Read-out in test [1]: Ezrin (EZR), EZR (gene 7430)
The experiment in a line: LTEA_HepaRG_EZR: Life Technologies and Expression Analysis (LTEA) Assay for Ezrin (EZR) using HepaRG (AID 2283491). A digest of the protocol: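 EZR transcript levels came from Fluidigm qRT-PCR and were normalized to three housekeeping genes after 48 h chemical exposure of HepaRG cells. Dosing used an 8-point half-log series with a 100 uM top concentration in 0.5% DMSO, tested in duplicate; both directions were fitted versus vehicle.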

Read-out in test [2]: Cytochrome P450 3A7 (Homo sapiens) (UniProt P24462)
The experiment in a line: LTEA_HepaRG_CYP3A7: Life Technologies and Expression Analysis (LTEA) Assay for CYP3A7 using HepaRG (AID 2283492). Summed up:
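Cells were thawed, plated, cultured 48 h, then treated for a further 48 h with chemicals (eight-point half-log series from 100 uM, 0.5% DMSO). RNA was isolated and CYP3A7 expression quantified by qRT-PCR normalised to ACTB, GAPDH and POLR2A.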

Read-out in test [3]: Fatty Acid-Binding Protein 1 (FABP1), FABP1 (gene 2168)
The experiment in a line: LTEA_HepaRG_FABP1: Life Technologies and Expression Analysis (LTEA) Assay for Fatty Acid-Binding Protein 1 (FABP1) using HepaRG (AID 2283494). A digest of the protocol: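 Differentiated human HepaRG cells exposed 48 h in serum-free induction medium to eight half-log concentrations up to 100 uM (0.5% DMSO), duplicate. FABP1 mRNA by qRT-PCR, normalised to ACTB, GAPDH, POLR2A; bidirectional fitting against DMSO.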

Read-out in test [4]: Cytochrome P450 7A1 (Homo sapiens) (UniProt P22680)
The experiment in a line: LTEA_HepaRG_CYP7A1: Life Technologies and Expression Analysis (LTEA) Assay for Cytochrome P450 7A1 (CYP7A1) using HepaRG (AID 2283496). A digest of the protocol:
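HepaRG cells plated 48 h, then switched to serum-free induction medium and exposed in duplicate for 48 h to 8-point half-log series from 100 uM in 0.5% DMSO. CYP7A1 mRNA by qRT-PCR (TaqMan), normalized to ACTB/GAPDH/POLR2A; bidirectional fit versus DMSO.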

Read-out in test [5]: Glutathione S-Transferase (GSTA2), GSTA2 (gene 2939)
The experiment in a line: LTEA_HepaRG_GSTA2: Life Technologies and Expression Analysis (LTEA) Assay for Glutathione S-Transferase (GSTA2) using HepaRG (AID 2283497). A digest of the protocol: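 Differentiated human HepaRG cells were exposed in duplicate for 48 h in serum-free induction medium, 8 points from 100 uM top in half-log steps, 0.5% DMSO. GSTA2 mRNA was measured by TaqMan qRT-PCR, normalized to ACTB, GAPDH and POLR2A; bidirectional fit versus DMSO.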

Read-out in test [6]: Glutamate-cysteine ligase catalytic (GCLC), GCLC (gene 2729)
The test can be described thus: LTEA_HepaRG_GCLC: Life Technologies and Expression Analysis (LTEA) Assay for Glutamate-cysteine ligase catalytic (GCLC) using HepaRG (AID 2283498). A digest of the protocol:
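Differentiated HepaRG cells exposed 48 h in serum-free induction medium, eight-point half-log series topping at 100 uM in 0.5% DMSO, duplicates. GCLC mRNA by qRT-PCR normalized to ACTB, GAPDH and POLR2A, fitted bidirectionally versus DMSO.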

Read-out in test [7]: growth arrest and DNA damage 45 (GADD45G), GADD45G (gene 10912)
The experiment in a line: LTEA_HepaRG_GADD45G: Life Technologies and Expression Analysis (LTEA) Assay for growth arrest and DNA damage 45 (GADD45G) using HepaRG (AID 2283499). A digest of the protocol: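 Human hepatic HepaRG line treated 48 h with chemicals (eight concentrations, half-log steps from 100 uM); transcript induction or repression of GADD45G scored by qRT-PCR versus DMSO vehicle.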

Read-out in test [8]: Glutamate-cysteine ligase regulatory (GCLM), GCLM (gene 2730)
The test can be described thus: LTEA_HepaRG_GCLM: Life Technologies and Expression Analysis (LTEA) Assay for Glutamate-cysteine ligase regulatory (GCLM) using HepaRG (AID 2283500). A digest of the protocol: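 Differentiated HepaRG cells exposed 48 h in serum-free induction medium to eight half-log concentrations up to 100 uM (0.5% DMSO). GCLM mRNA by TaqMan qRT-PCR, normalized to ACTB, GAPDH and POLR2A; bidirectional fit versus DMSO.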

Read-out in test [9]: Glutathione S-transferase M3 (GSTM3), GSTM3 (gene 2947)
The test can be described thus: LTEA_HepaRG_GSTM3: Life Technologies and Expression Analysis (LTEA) Assay for Glutathione S-transferase M3 (GSTM3) using HepaRG (AID 2283501). A digest of the protocol: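 Changes in GSTM3 expression, an oxidative-stress marker, were scored by bidirectional curve fitting against 0.5% DMSO vehicle. Human HepaRG cultures received chemicals for 48 h in duplicate, highest concentration 100 uM with half-log dilutions.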

Read-out in test [10]: Heat shock 70 kDa protein 1 (HSPA1A), gene 3303
The test can be described thus: LTEA_HepaRG_HSPA1A: Life Technologies and Expression Analysis (LTEA) Assay for Heat shock 70 kDa protein 1 (HSPA1A) using HepaRG (AID 2283502). Summed up: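 Human HepaRG cells in serum-free induction medium were exposed in duplicate for 48 h to 8 half-log concentrations, highest 100 uM, in 0.5% DMSO. HSPA1A mRNA read by TaqMan qRT-PCR, normalized to ACTB, GAPDH, POLR2A, fitted bidirectionally against DMSO.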

Read-out in test [11]: Hypoxia-inducible factor 1-alpha (Homo sapiens) (UniProt Q16665)
The experiment in a line: LTEA_HepaRG_HIF1A: Life Technologies and Expression Analysis (LTEA) Assay for Hypoxia-inducible factor 1 (HIF1A) Trancription factor using HepaRG (AID 2283503). Summed up:
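Differentiated HepaRG cells in serum-free induction medium exposed 48 h, in duplicate, to 8-point half-log series from 100 uM in 0.5% DMSO. HIF1A mRNA measured by TaqMan qRT-PCR, normalized to ACTB/GAPDH/POLR2A, fitted bidirectionally versus DMSO.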

Read-out in test [12]: 3-Hydroxy-3-Methylglutaryl-CoA Synthase 2 (HMGCS2), HMGCS2 (gene 3158)
The experiment in a line: LTEA_HepaRG_HMGCS2: Life Technologies and Expression Analysis (LTEA) Assay for 3-Hydroxy-3-Methylglutaryl-CoA Synthase 2 (HMGCS2) using HepaRG (AID 2283504). A digest of the protocol: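 Expression of HMGCS2 in human HepaRG liver cells is measured by qRT-PCR 48 h after dosing (highest 100 uM, half-log series, 0.5% DMSO). Values come from bidirectional concentration-response fitting with DMSO as baseline.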

Read-out in another test: HGF (gene 3082)
The test can be described thus: LTEA_HepaRG_HGF: Life Technologies and Expression Analysis (LTEA) Assay for Hepatocyte Growth Facto (HGF) using HepaRG (AID 2283505). Summed up: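 Gain or loss of HGF mRNA in human HepaRG liver cells after 48 h chemical exposure; eight concentrations up to 100 uM with 0.5% DMSO vehicle, quantified by TaqMan qRT-PCR.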

Read-out in test [13]: Insulin Like Growth Factor 1 (IGF1), IGF1 (gene 3479)
The test can be described thus: LTEA_HepaRG_IGF1: Life Technologies and Expression Analysis (LTEA) Assay for Insulin Like Growth Factor 1 (IGF1) using HepaRG (AID 2283506). Summed up: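 Differentiated HepaRG cells in serum-free induction medium, exposed 48 h in duplicate to 8 half-log concentrations up to 100 uM in 0.5% DMSO. IGF1 mRNA by Fluidigm qRT-PCR, normalised to ACTB, GAPDH and POLR2A.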

Read-out in test [14]: Intercellular Adhesion Molecule 1 (ICAM1), ICAM1 (gene 3383)
The experiment in a line: LTEA_HepaRG_ICAM1: Life Technologies and Expression Analysis (LTEA) Assay for Intercellular Adhesion Molecule 1 (ICAM1) using HepaRG (AID 2283507). Summed up:
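Gain or loss of transcript in HepaRG hepatic cells is quantified by qRT-PCR after 48 h chemical exposure (up to 100 uM, half-log steps), with DMSO as baseline.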

Read-out in test [15]: Insulin-like growth factor-binding protein 1 (IGFBP1), IGFBP1 (gene 3484)
The experiment in a line: LTEA_HepaRG_IGFBP1: Life Technologies and Expression Analysis (LTEA) Assay for Insulin-like growth factor-binding protein 1 (IGFBP1) using HepaRG (AID 2283508). A digest of the protocol:
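mRNA induction or loss was quantified by qRT-PCR after 48 h chemical exposure of human HepaRG cells, with 0.5% DMSO as vehicle and baseline. Concentration-response over eight points up to 100 uM.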

Read-out in test [16]: Interleukin 6 (IL6), IL6 (gene 3569)
The experiment in a line: LTEA_HepaRG_IL6: Life Technologies and Expression Analysis (LTEA) Assay for Interleukin 6 (IL6) using HepaRG (AID 2283509). Summed up:
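HepaRG cells exposed in duplicate for 48 h to eight half-log concentrations, top 100 uM, in 0.5% DMSO serum-free induction medium. mRNA measured by qRT-PCR, normalized to ACTB, GAPDH and POLR2A. Bidirectional fit versus DMSO.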

Read-out in test [17]: Interleukin 6 Receptor (IL6R), IL6R (gene 3570)
The experiment in a line: LTEA_HepaRG_IL6R: Life Technologies and Expression Analysis (LTEA) Assay for Interleukin 6 Receptor (IL6R) using HepaRG (AID 2283510).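 On AC50: TaqMan qRT-PCR signal normalized to ACTB GAPDH and POLR2A housekeeping genes.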 Summed up: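 Differentiated HepaRG cells, plated 48 h, then exposed in duplicate for 48 h in serum-free induction medium to 8 half-log concentrations (top 100 uM, 0.5% DMSO). IL6R mRNA measured by TaqMan qRT-PCR, normalized to ACTB/GAPDH/POLR2A; bidirectional fit vs DMSO.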

Calls of active or inactive are those of the source. How the source made its calls: active means hit-call score of the fitted dose curve at least 0.9, where 1 is the maximum; inactive means score below 0.9.

Sequence of Hypoxia-inducible factor 1-alpha (Homo sapiens) (Q16665 whole entry, looked up): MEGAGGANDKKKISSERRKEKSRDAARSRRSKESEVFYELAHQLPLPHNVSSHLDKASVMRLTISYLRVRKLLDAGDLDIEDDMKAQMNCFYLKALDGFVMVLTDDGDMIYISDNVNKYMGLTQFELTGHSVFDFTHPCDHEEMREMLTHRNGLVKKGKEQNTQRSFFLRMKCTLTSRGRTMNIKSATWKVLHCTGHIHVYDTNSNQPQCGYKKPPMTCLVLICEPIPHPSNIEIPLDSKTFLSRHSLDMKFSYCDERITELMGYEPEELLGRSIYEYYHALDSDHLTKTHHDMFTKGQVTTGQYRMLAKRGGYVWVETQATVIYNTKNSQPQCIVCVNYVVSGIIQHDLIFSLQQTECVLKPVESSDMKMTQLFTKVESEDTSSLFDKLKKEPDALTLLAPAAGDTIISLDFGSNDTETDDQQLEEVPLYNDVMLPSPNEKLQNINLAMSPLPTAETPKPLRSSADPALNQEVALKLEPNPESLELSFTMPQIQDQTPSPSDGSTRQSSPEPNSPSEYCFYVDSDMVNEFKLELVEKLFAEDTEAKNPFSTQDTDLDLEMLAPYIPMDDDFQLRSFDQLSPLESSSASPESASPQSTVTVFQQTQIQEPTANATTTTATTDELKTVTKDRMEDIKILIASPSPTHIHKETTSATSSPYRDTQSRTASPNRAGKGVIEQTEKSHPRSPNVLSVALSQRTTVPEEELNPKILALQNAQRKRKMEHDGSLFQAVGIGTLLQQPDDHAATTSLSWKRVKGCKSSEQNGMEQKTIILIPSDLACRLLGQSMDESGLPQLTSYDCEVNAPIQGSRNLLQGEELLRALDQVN
Sequence of Cytochrome P450 3A7 (Homo sapiens) (P24462 whole entry, looked up): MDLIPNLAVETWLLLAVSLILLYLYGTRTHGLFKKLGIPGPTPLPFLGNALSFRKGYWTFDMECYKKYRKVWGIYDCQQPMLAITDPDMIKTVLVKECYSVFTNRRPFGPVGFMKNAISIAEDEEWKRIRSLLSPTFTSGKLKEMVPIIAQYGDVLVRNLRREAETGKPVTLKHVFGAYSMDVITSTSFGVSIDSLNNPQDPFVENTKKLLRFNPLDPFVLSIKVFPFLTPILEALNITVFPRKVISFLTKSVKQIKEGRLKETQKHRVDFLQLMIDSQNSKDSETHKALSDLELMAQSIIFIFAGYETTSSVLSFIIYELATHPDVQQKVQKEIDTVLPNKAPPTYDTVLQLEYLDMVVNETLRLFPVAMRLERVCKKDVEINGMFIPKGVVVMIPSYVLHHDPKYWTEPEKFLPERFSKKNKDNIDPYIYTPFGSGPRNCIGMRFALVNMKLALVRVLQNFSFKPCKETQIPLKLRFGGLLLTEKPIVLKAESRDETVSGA

`Oc1cccc(O)c1`: the call in test [1], in test [2], in [3], in [4], in [5] and in [6] was inactive. Further, the call in [7], in test [8], in [9], in test [10], in test [11] and in [12] was inactive. Moreover, the compound was called inactive (with HGF (gene 3082); in [13]; in test [14]; in test [15]; in test [16]; in test [17]).
As for `c1ccc2c(c1)Cc1ccccc1-2`, the compound was called inactive in [1], in [2], in test [3], in [4], in test [5] and in test [6]. The compound was called inactive in test [7], in [8], in test [9], in test [10], in [11] and in test [12]. In addition, the compound was classed as inactive (in the test with HGF (gene 3082); in test [13]; in test [14]; in test [15]; in test [16]; in test [17]).
Take `c1ccc2cc3c(ccc4ccccc43)cc2c1`: the compound was classed as inactive (in [1]; in test [6]; in test [9]; in test [10]; in test [11]; in the test with HGF (gene 3082)). Moreover, the compound was classed as inactive in test [16]. For the same compound, the AC50 was 15.7 µM (active) in [2]; 21.7 µM (active) in test [3]; 20.6 µM (active) in test [4]; 8.52 µM (active) in test [5]; 15.5 µM (active) in test [7]; 38.8 µM (active) in test [8]. The AC50 in test [12] was 19.7 µM (active); in [13] it was 20.1 µM (active); in test [15] it was 8.36 µM (active); in test [17], 9.75 µM (active).
As for `CCCCCCC(=O)O`, the call in test [1], in test [2], in [3], in test [4], in test [5] and in test [6] was inactive. Moreover, the compound was called inactive in test [7], in test [8], in test [9], in test [10], in test [11] and in [12]. Moreover, the call (with HGF (gene 3082); in [13]; in test [14]; in [15]; in [16]; in [17]) was inactive.
For the compound `CC[C@H](c1ccc(O)cc1)[C@@H](CC)c1ccc(O)cc1`, the AC50 in test [1] was 88.4 µM (active); in test [3], 80.7 µM (active); in test [4], 78.8 µM (active); in [5], 87.3 µM (active); in test [6], 79.8 µM (active); in test [7], 66.3 µM (active). In addition, the half-maximal activity concentration (AC50) in test [8] was 70.2 µM (active); in test [10], 94.4 µM (active); in test [12], 79.4 µM (active); in test [13] it was 86.3 µM (active); in [15], 68.1 µM (active); in test [16] it was 77.3 µM (active). The AC50 in test [17] was 73.8 µM (active). For the same compound, the compound was classed as inactive (in test [2]; in [9]; with HGF (gene 3082); in [14]).
In the case of `CCc1ccc(CCOc2ccc(CC3SC(=O)NC3=O)cc2)nc1` (centres undefined), the AC50 is 15.9 µM (active) in [1]; 88.3 µM (active) in test [3]; 68.5 µM (active) in test [4]; 78.1 µM (active) in [5]; 14.2 µM (active) in test [6]; 11 µM (active) in [7]. The AC50 was 68.3 µM (active) in test [8]; 23.6 µM (active) in test [10]; 85.2 µM (active) in [12]; 64.9 µM (active) in test [13]; 82 µM (active) in [15]; 88.8 µM (active) in test [16]. Moreover, in [17], the AC50 was 63.5 µM (active). Besides, the compound was called inactive (in [9]; in test [11]; in the test with HGF (gene 3082)).

As usually defined, the AC50 is the midpoint of the concentration-response curve, whichever way the signal moves.
